Bioassay records deposited in PubChem by The Scripps Research Institute Molecular Screening Center.
Most compounds without a hit are left out; they make up all but 4.1% or so of the library.
DAX1 inh-1: NR0B1 (DAX1) inhibition; inhibition, % at 6.75 µM; P51843; HEK293 Gal4-DAX1 luciferase reporter, luminescence; 340,000 compounds, 0.99% hits;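 active = inhibition above the mean over all tested compounds plus 3 SD, cut at about 4.2% in these data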;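 also: inhibition shows as a rise in luminescence from relieved DAX1 repression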
Target sequence (P51843 207-470 limits assumed): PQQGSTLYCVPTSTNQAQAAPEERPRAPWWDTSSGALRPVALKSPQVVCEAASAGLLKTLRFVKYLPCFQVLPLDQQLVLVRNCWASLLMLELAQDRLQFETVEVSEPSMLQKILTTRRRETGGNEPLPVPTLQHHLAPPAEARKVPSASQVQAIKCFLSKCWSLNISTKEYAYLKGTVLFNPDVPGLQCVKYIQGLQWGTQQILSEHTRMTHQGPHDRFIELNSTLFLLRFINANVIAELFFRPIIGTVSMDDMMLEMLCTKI
hgDAF-12 ag: activates the H. glycines DAF-12 receptor ligand-binding domain; HEK293 GAL4-hgDAF12 UAS-luciferase reporter, agonist luminescence; normalized to butyrate control; activation, % at 6.8 µM; 370,000 compounds, 1.8% hits;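 active = activation above a cutoff set at the mean of all screened compounds plus 3 SD, cut at about 10% in these data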
ssDAF12 agonist: S. stercoralis DAF-12 activation, primary screen; HEK293 ssDAF-12/GRIP1 lit1-tk-luc reporter, luminescence; % of 3 µM dafachronic acid response; activation, % at 6.8 µM; 370,000 compounds, 1% hits; AID 652126;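 active = activation above the mean over all tested compounds plus 3 SD, cut at about 0.9% in these data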
DAX1 inh-2: inhibitors of DAX1 repression of SF-1 activated StAR promoter; HEK293T StAR-luciferase reporter, SF-1/DAX-1 repression relief; inhibition, % at 6.8 µM; 370,000 compounds, 1.1% hits;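 active = inhibition above the mean over all tested compounds plus 3 SD, cut at about 3.6% in these data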;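 also: higher inhibition means more luminescence from relief of DAX-1 repression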
hcDAF12 agonist: H. contortus DAF-12 activation, primary screen. HEK293 hcDAF-12 lit1-tk-luc reporter, luminescence; 0% DMSO, 100% Δ7-dafachronic acid. activation, % at 6.8 µM. 370,000 compounds, 1.4% hits;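 active = activation above the mean of all tested compounds plus 3 SD, cut at about 5.5% in these data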
DAX1 conf: confirmation of human DAX1 (NR0B1) inhibitors; 2,400 compounds, 87% hits; shares compounds with DAX1 inh-2; HEK293T StAR-promoter luciferase reporter, SF-1/DAX-1 repression; inhibition, % at 6.8 µM;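 active = inhibition above the average of every tested compound plus 3 SD, cut at about 3.8% in these data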;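 also: active compounds raise luminescence by relieving repression of the StAR reporter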
SF1 mutant ctr: counter-screen for DAX1 inhibitors: nonselective inhibitors with SF-1 AF2 mutant. shares compounds with DAX1 inh-2. HEK293 StAR-luciferase, luminescence. inhibition, % at 6.8 µM. 2,400 compounds, 78% hits. AID 652136;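 active = inhibition above the mean of all tested compounds plus 3 SD, cut at about 3% in these data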
LXRb hcDAF ctr: activates human LXR-beta, counter-screen for hcDAF-12 agonists | shares compounds with hcDAF12 agonist | HEK293 Gal4-LXR tk-luc reporter, luminescence, 24 h; normalized: DMSO 0%, positive control 100% | activation, % at 6.8 µM | 3,400 tested, under 10 active | AID 743027;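 active = mean percent activation of the reporter above a cutoff set as the average over tested compounds plus their standard deviation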
Target sequence (P55055 whole entry, looked up, the tested form may be a part): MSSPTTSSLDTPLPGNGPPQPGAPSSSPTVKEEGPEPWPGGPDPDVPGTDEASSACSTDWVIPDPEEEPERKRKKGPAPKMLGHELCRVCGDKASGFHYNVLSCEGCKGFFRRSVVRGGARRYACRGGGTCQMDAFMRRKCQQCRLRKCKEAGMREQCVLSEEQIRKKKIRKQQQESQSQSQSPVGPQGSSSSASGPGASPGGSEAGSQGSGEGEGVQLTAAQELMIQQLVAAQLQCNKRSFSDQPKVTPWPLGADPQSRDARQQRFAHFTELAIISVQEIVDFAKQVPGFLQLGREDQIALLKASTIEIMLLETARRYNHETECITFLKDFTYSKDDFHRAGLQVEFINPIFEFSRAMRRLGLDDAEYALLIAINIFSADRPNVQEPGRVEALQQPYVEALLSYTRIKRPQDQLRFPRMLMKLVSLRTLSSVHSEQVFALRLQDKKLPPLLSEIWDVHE
hcDAF12 conf: confirmation of H. contortus DAF-12 agonists; 3,400 compounds, 61% hits; activation, % at 6.8 µM; AID 743032; HEK293 hcDAF-12 lit1-tk-luc reporter, luminescence; % of Δ7-dafachronic acid response; shares compounds with hcDAF12 agonist;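 active = mean activation across triplicate tests above the threshold derived from the earlier primary screen, cut at about 5.5% in these data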
hgDAF12 ag: confirmation of H. glycines DAF-12 agonists | shares compounds with hgDAF-12 ag | HEK293 GAL4-hgDAF12 luciferase reporter, agonist mode; percent of butyrate response | 3,300 compounds, 80% hits | activation, % at 6.8 µM;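 active = mean activation over triplicate wells above the hit cutoff derived from the earlier primary screen, cut at about 11% in these data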
LXR ag 2: LXR-beta agonism as DAF-12 counter-screen; AID 743051; activation, % at 6.8 µM; 3,300 tested, under 10 active; HEK293 Gal4-LXR luciferase reporter, 24 h; shares compounds with hgDAF-12 ag;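 active = mean activation of the triplicate above a set limit carried over from the primary screen, none filed active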
Hits are given with their value; 0 = inactive; - = not tested or not shown.

SMILES	DAX1 inh-1	hgDAF-12 ag	ssDAF12 agonist	DAX1 inh-2	hcDAF12 agonist	DAX1 conf	SF1 mutant ctr	hgDAF12 ag	LXR ag 2	others
CC(C)=CC([C@]12C[C@H](CO)N[C@@H]1Nc1ccccc12)S(=O)(=O)c1ccccc1 (stereo partly drawn)	-	0	0	-	0	-	-	-	-
CNc1nc(N2CCc3ccccc32)ncc1F	0	14.8	0	5.1	5.8	10.5	5.0	14.8	0
O=C(NCCc1ccccc1)c1ccccc1NC(=O)C1CCCCC1C(=O)O (stereo not drawn)	-	18	0	4.9	9.3	5.4	4.3	14	0	LXRb hcDAF ctr=0;hcDAF12 conf=0
Fc1ccc(OCc2nc(-c3ccc(Br)o3)no2)c(F)c1	0	0	0	0	0	-	-	-	-
C=CCNC(=O)c1cc2sccc2n1C	0	0	0	0	0	-	-	-	-
CCc1nnc(NC(=O)c2nc(Cl)ccc2Cl)s1	0	0	0	0	0	-	-	-	-
C=CCNc1nc(-c2ccc3c(c2)OCCO3)cs1	0	20.4	1.1	14.2	6.7	16.1	7.4	17.6	0	LXRb hcDAF ctr=0;hcDAF12 conf=7.5
O=C(O)c1ccc(N/N=C/c2ccc(-c3ccccc3Cl)o2)cc1	0	24	1.3	9.2	9.8	26	11	12	0	LXRb hcDAF ctr=0;hcDAF12 conf=12
COC(=O)C1C(=O)c2c([nH]c(C(=O)OC3CCCC3C)c2C)CC1C (stereo not drawn)	0	18.2	0	4.7	0	5.5	3.3	10.5	0
Cc1ccccc1S(=O)(=O)N1CCCc2nc(-c3ccc(F)cc3)ccc21	-	0	0	0	0	-	-	-	-
COC(=O)[C@]12C[C@H](CC(=O)NCCCCc3ccccc3)C(=O)N(CCc3ccc(OC)c(OC)c3)C1=C[C@H](COCc1ccccc1)O[C@@H]2C	-	0	0	0	0	-	-	-	-
CCC(=O)Nc1ccc2c(c1)ncn2-c1ccc(C)cc1	0	13	0	7.4	0	9.0	5.5	11	0
O=C(NCCc1ccccc1)OCc1cn(Cc2cc(F)cc(F)c2)nn1	-	0	0	0	0	-	-	-	-
CCOc1ccc(-n2c(SC/C=C/c3ccccc3)nnc2-c2ccco2)cc1	-	0	0	0	0	-	-	-	-
Cc1ccc(NCc2nc3ccccc3n2C)cc1	0	14	3.5	6.3	15	15	8.2	18	0	LXRb hcDAF ctr=0;hcDAF12 conf=17
CCOc1ccc(NC(=O)c2csc3c2CCCC3)cc1	0	18.1	0	7.1	5.6	11.8	7.7	16.4	0
Cc1c(NC(=S)NC(=O)c2sc3ccccc3c2Cl)cccc1C(=O)O	0	17.9	0	5.9	0	9.6	6.8	15.7	0
Cc1nc(Nc2nc3ccccc3o2)nc(C)c1C	0	15	0	4.6	6.0	14	5.8	16	0
Cc1ccc(S(=O)(=O)NCCCCCCNS(=O)(=O)c2ccc(C)cc2)cc1	0	0	0	0	0	-	-	-	-
Cc1cccc(/C(N)=N/OC(=O)c2ccc3c(c2)OCO3)c1	0	15	0	5.4	8.6	11	6.8	14	0	LXRb hcDAF ctr=0;hcDAF12 conf=6.7
O=C(CSC(=S)N1CCCC1)c1ccccc1	0	18.4	0	9.6	0	9.5	7.4	14.5	0
O=C(NC1CCCC1)[C@@H]1CCCN1C(=O)[C@@H](NS(=O)(=O)c1ccc(F)cc1F)c1ccccc1	-	0	0	0	0	-	-	-	-
CCCN(C(=O)CCc1cn(CCC)c2ccccc12)c1ccc(Oc2cccnc2)cc1	-	0	0	0	0	-	-	-	-
O=S1(=O)N[C@@H](Cc2ccccc2)COc2cccc(N3CCCC3)c21	-	0	0	0	0	-	-	-	-
Cc1ccc(/C=C(\C#N)C(=O)Nc2ccccn2)o1	0	17.6	0	10.7	0	10.1	7.6	12.8	0
SMILES	DAX1 inh-1	hgDAF-12 ag	ssDAF12 agonist	DAX1 inh-2	hcDAF12 agonist	DAX1 conf	SF1 mutant ctr	hgDAF12 ag	LXR ag 2	others
Cc1cc(C)n(CCOc2ccc(Cl)cc2Cl)n1	0	0	0	0	0	-	-	-	-
Cc1ccc(NC(=O)N(C)c2ccccc2)cc1	0	0	0	0	0	-	-	-	-
COc1cccc(NC(=O)Nc2ccc3c(c2)nc(C)n3C)c1	0	20	0	4.7	5.7	12	7.8	15	0
Nc1nnc(-c2ccccc2[N+](=O)[O-])o1	0	0	0	0	0	-	-	-	-
OCCNc1nc(-c2ccccc2)c2cc(Cl)ccc2n1	0	0	0	0	0	-	-	-	-
N#Cc1cccc(NC(=O)OC2CC3CC2[C@H]2CCCCN2C3)c1 (stereo partly drawn)	-	0	0	0	0	-	-	-	-
O=C(OCC(=O)N1CCc2ccccc2C1)c1c(F)cccc1Cl	0	15.6	0	5.6	0	10.3	7.3	17.9	0
COC(=O)[C@]12C[C@H](CC(=O)NCCCN3CCCC3=O)C(=O)N(CCC3=CCCCC3)C1=C[C@H](C(C)(C)C)O[C@@H]2C	-	0	0	0	0	-	-	-	-
COC(=O)[C@]12C[C@H](CC(=O)NCc3cccs3)C(=O)N(CCc3ccc(OC)c(OC)c3)C1=C[C@H](COCc1ccccc1)O[C@@H]2C	-	0	0	0	0	-	-	-	-
CCc1ccc2cc3c(cc2n1)C(=O)c1ccccc1-3	-	21	3.6	9.5	17	11	6.4	23	0	LXRb hcDAF ctr=0;hcDAF12 conf=16
CCc1sc(C(=O)N2CCc3ccccc32)cc1C	0	32.8	3.5	6.3	10.0	11.1	6.6	21.1	0	LXRb hcDAF ctr=0;hcDAF12 conf=7.2
O=c1c2cc(-c3ccccc3)sc2nc2n1CCC2	-	19.6	0	5.4	0	14.9	7.7	18.3	0
C#CCNC(=O)C[C@@H]1C[C@@](CCC(=O)OCC)(C(=O)OCC)C2=CCCCN2C1=O	-	0	0	0	0	-	-	-	-
O=C(Nc1nc2c(F)cccc2s1)c1ccco1	0	15.6	0	4.8	5.6	6.8	6.7	16.6	0
COc1cc(SC)ccc1C(=O)Nc1ccc(C)cc1	7.1	18	2.1	5.5	14	13	9.9	20	0	LXRb hcDAF ctr=0;hcDAF12 conf=13
O=C(NCc1ccccc1)[C@H]1CCCN1C(=O)[C@H]1CCCN1C(=O)C1CCCCC1	-	0	0	0	0	-	-	-	-
